FGF22 binding: shifts melting point of recombinant human FGF22. Q9HCT0. recombinant FGF22 thermal shift, SYPRO orange fluorescence; percent of sucrose octasulfate shift, DMSO zero. activity (Tm shift, normalised), % at 9.99 µM. 340,000 tested, 1.5% active. AID 651658;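 active means mean Tm shift, scaled 0 neutral to 100 positive control, at about 1.3% or above, every replicate too, limit read from the data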
Casp6 inh: caspase-6 (human) enzyme inhibition; AID 686996; P55212; purified caspase-6, Z-VEID-R110 cleavage fluorescence; inhibition, % at 12.5 µM; 350,000 tested, 0.53% active;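 active means mean inhibition across replicates at least about 35%, with every replicate also reaching that limit, limit read from the data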;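 further: 0% = median of neutral control wells and 100% = no fluorescence left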
Target sequence (P55212 24-179 limits assumed): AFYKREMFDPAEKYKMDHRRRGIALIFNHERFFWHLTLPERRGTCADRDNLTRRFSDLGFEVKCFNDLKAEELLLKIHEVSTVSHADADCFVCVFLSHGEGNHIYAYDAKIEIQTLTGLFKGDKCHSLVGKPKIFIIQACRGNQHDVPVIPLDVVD
Target sequence (P55212 194-293 limits assumed): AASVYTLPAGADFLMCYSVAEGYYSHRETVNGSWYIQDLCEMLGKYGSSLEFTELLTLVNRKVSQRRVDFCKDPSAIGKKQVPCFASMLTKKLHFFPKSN
GSIS activator: primary screen for activators of insulin secretion dependent on glucose, INS-1E cells, GLuc reporter luminescence; INS-1E GLuc reporter insulin secretion, 2-3 h; activation, % at 16.6 µM; 370,000 tested, 0.61% active; AID 743287;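 active means lowest replicate activation of at least 40%, so every replicate reaches that level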;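 further: 0% = median of neutral control wells and 100% = median of IBMX positive control wells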
ERAP1 inh: ERAP1 (human) enzyme inhibition; Q9NZ08; recombinant ERAP1, Leu-AMC fluorescence, 60 min; inhibition, % at 10.7 µM; 340,000 tested, 0.15% active; AID 652197;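 active means mean replicate inhibition of at least 30%, or all replicates individually reaching that 30% level; inactive means mean below 30% and not every replicate reaching it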;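 further: 0% = neutral control wells and 100% = L-leucinethiol positive control wells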
SIRT5 block: inhibitors of human sirtuin-5 desuccinylase; Q9NXA8; Purified SirT5, succinyl-peptide AMC, trypsin-coupled fluorescence; inhibition, % at 15 µM; 330,000 tested, 1.1% active; AID 652115; in the data active means inhibition above about 15%
Target sequence (Q9NXA8 whole entry, looked up): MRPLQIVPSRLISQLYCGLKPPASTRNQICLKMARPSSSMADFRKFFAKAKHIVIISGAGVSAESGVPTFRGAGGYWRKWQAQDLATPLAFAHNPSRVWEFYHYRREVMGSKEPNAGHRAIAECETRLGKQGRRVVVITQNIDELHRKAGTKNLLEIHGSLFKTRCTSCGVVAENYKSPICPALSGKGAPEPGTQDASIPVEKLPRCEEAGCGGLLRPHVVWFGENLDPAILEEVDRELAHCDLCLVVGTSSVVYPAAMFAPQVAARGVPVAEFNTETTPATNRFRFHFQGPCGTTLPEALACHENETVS
Numbers without * were called inactive; x = not tested or not shown. Only some compounds are listed: those with a hit (about 3.3% of all), similar ones and a draw of the others.

SMILES | FGF22 binding | Casp6 inh | GSIS activator | ERAP1 inh | SIRT5 block
COC(=O)[C@@]1(Cc2ccccc2)[C@H]2C(=O)N(C)C(=O)[C@H]2[C@H]2CN=C(SCc3ccc(Cl)cc3)N21 | 43* | -1 | -11 | 3 | 0
OC[C@@H]1[C@@H](c2ccc(C#CC3(O)CCCC3)cc2)[C@H]2CN(Cc3cncnc3)CCCCN12 | x | x | 5 | x | x
O=C(C[C@H]1C=C[C@@H](NC(=O)C2CCC2)[C@@H](CO)O1)NCc1ccccc1Cl | 1 | 0 | 2 | -1 | -2
COc1ccc(NC2CC(=O)N(c3cccc([N+](=O)[O-])c3)C2=O)cc1 (stereo unspecified) | 0 | 2 | 33 | -1 | -1
COc1ccc(S(=O)(=O)N(C)C[C@@H]2Oc3ccc(NC(=O)C4CCCCC4)cc3CC(=O)N([C@@H](C)CO)C[C@@H]2C)cc1 | 0 | -2 | -10 | 2 | -4
Cc1noc(C)c1S(=O)(=O)Nc1ccc2c(c1)C(=O)N([C@H](C)CO)C[C@H](C)[C@@H](CN(C)C(=O)Nc1ccc3c(c1)OCO3)OCCCC[C@H](C)O2 | 0 | 2 | -2 | 0 | 0
COc1ccc(CCNC(=O)CN(c2cc([N+](=O)[O-])ccc2OC)S(C)(=O)=O)cc1 | 43* | -1 | -7 | -9 | -3
COC(=O)c1ccc(CN2CC(=O)N3[C@H](C2)[C@H](c2ccc(Br)cc2)[C@@H]3CO)cc1 | x | x | 2 | x | x
Cc1ccc(C(C(=O)NC(C)(C)C)N(Cc2ccco2)C(=O)CCC(=O)Nc2ccccn2)cc1 (stereo unspecified) | 0 | 1 | -51 | 2 | -1
CCOc1ccc2nc(NC(=O)CSc3nc(SC)ns3)sc2c1 | 1.7* | 1 | -2 | 1 | 4
CC1CCCCN1CCCNC(=O)Cn1c(=O)c2cccn2c2ccccc21 (stereo unspecified) | 0 | -4 | 7 | 3 | 21*
CCCS(=O)(=O)NC(=O)C1(C)CCN(C(=O)c2cccs2)C1 (stereo unspecified) | 0 | -3 | 0 | -4 | 20*
CSc1nc2ccc(Br)cc2[nH]1 | 0 | x | -13 | -5 | 15*
CCOc1ccc(CCNC(=O)CCc2nc3ccccc3[nH]2)cc1OCC | 0 | 9 | 31 | 23 | 4
CNC(=O)C[C@@H]1CC[C@H]2[C@@H](COC[C@@H](O)CN2C(=O)c2ccccn2)O1 | 0 | -3 | 4 | -5 | 0
Cn1ccsc1=NC(=O)c1ccc(=O)[nH]c1 | 0 | 2 | 2 | 34* | 2
Cc1ccc(NC(=S)NC(=O)/C=C/c2ccco2)c(O)c1 | 0 | 43* | 0 | 1 | 12
O=C(CC1CC1)N1[C@@H](CO)[C@@H]2c3ccccc3N(S(=O)(=O)c3ccc(F)cc3)C[C@@H]21 | 1 | 1 | 3 | 1 | 25*
CO[C@@H]1CN(C)C(=O)c2ccc(NC(=O)C3CCOCC3)cc2OC[C@H](C)N(Cc2cccnc2)C[C@H]1C | 0 | -4 | 11 | 2 | x
C[C@H](CO)N1C[C@H](C)[C@@H](CN(C)Cc2ccc3c(c2)OCO3)Oc2c(NC(=O)c3ccc(-c4nccs4)cc3)cccc2C1=O | 0 | 1 | -21 | 1 | 2
O=C(Nc1ccccc1F)Nc1ccccc1F | 44* | 1 | -3 | -1 | -1
CCC(CC)COC(=O)C1=C(C)NC(=O)NC1c1cc(OC)ccc1OC (stereo unspecified) | 0 | 68* | x | 4 | 4
Cc1nccc(-c2cccc(NC(=O)Nc3ccc(Cl)cc3)c2)n1 | 1.8* | -8 | 9 | 8 | -2
CS(=O)(=O)Nc1ccc2c(c1)[C@H]1C[C@H](CC(=O)NCc3ccccc3)O[C@H](CO)[C@H]1O2 | 0 | 0 | -1 | 9 | 16*
Cc1ccc(S(=O)(=O)/N=S(/c2ccccc2)C(C)C)cc1 (stereo unspecified) | 0 | 2 | -1 | 46* | 1
SMILES | FGF22 binding | Casp6 inh | GSIS activator | ERAP1 inh | SIRT5 block
O=C(C[C@@H]1CC[C@H](NS(=O)(=O)c2ccccc2)[C@@H](CO)O1)NCc1ccncn1 | 0 | -1 | 10 | -1 | 1
COc1cccc(N=C(N)N)c1 | 43* | -2 | -2 | -1 | 0
O=C(Cc1ccc([N+](=O)[O-])cc1)c1c(O)cc(O)cc1O | 1 | 41* | -39 | 0 | 0
CCCC#Cc1ccc2c(c1)O[C@H](CN(C)Cc1ccccc1)[C@@H](C)CN([C@@H](C)CO)S2(=O)=O | x | x | 4 | x | x
Cc1nnc(SCC(=O)NC2CCCCCC2)n1C(C)C | 0 | 44* | -4 | 1 | -1
CO[C@H]1CN(C)C(=O)c2cc(NS(C)(=O)=O)ccc2OC[C@@H](C)N(CCC(F)(F)F)C[C@H]1C | 0 | x | 19 | 1 | -21
C[C@H]1CN([C@@H](C)CO)S(=O)(=O)c2ccc(-c3ccc(F)cc3)cc2O[C@@H]1CN(C)C(=O)C1CCCCC1 | 0 | 2 | -16 | 1 | 12
O=S1(=O)c2ccccc2OC(COCc2ccccc2)CN1C1CC1 (stereo unspecified) | 0 | -1 | 109* | 2 | -2
CN(C(=O)c1cccc(NC(=O)Cc2ccc(NC(=O)C3CCN(C(=O)C4CCCC4)CC3)cc2)c1)C1CCC1 | 0 | 7 | -23 | -5 | -6
C[C@@H]1CN([C@H](C)CO)C(=O)c2cc(NC(=O)Cc3ccccc3)ccc2O[C@H]1CN(C)C(=O)Nc1ccccc1 | 0 | 2 | 11 | -2 | 5
Cc1ccc2nc(NC(=O)c3ccc(N4C(=O)CCC4=O)cc3)sc2c1 | 43* | -1 | 15 | -3 | -3
CC(C)[C@H](NC(=O)c1ccccc1)C(=O)OCC(=O)/C=C1/N(C)c2ccccc2C1(C)C | 44* | -3 | -30 | -4 | -3
COc1ccc(CCNC(=O)CSc2n[nH]c(N)n2)cc1OC | 0 | 1 | 86* | 0 | -7
COc1ccc(NC(=O)N(C)C[C@H]2OCCCC[C@@H](C)Oc3ccc(NS(=O)(=O)c4ccc(Cl)cc4)cc3C(=O)N([C@@H](C)CO)C[C@H]2C)cc1 | 0 | -1 | 6 | -4 | 5
C=CCNc1nc(Nc2ccccc2F)nc(OCC)n1 | 0 | -1 | 19 | 0 | x
C[C@H](CO)N1C[C@H](C)[C@@H](CN(C)Cc2ccc3c(c2)OCO3)Oc2ccc(NC(=O)Nc3cccc4ccccc34)cc2C1=O | 0 | 1 | -13 | 1 | x
COc1ccc(C2C(CN3CCOCC3)C(=O)N2c2ccccc2)cc1 (stereo unspecified) | 0 | 1 | -1 | 1 | 1
O=C1C=C(Nc2ccccc2)C(=O)c2ccccc21 | 0 | -1 | 9 | 3 | x
O=C(Oc1ccccc1C(=O)Oc1ccccc1)c1cccnc1 | 43* | 2 | x | 7 | -5
O=C(CNC(=O)c1ccccc1Br)N/N=C/c1cc(Br)ccc1O | 44* | -2 | 1 | -1 | -4
C[C@H]1CN([C@@H](C)CO)C(=O)Cc2cc(N(C)C)ccc2O[C@@H]1CN(C)S(=O)(=O)c1ccccc1 | -1 | 3 | 22 | 2 | -2
O=C(NCc1ccccc1F)[C@@H]1[C@@H](CO)[C@@H]2Cn3c(cccc3=O)[C@@H]2N1CC1CC1 | 0 | 0 | 18 | -2 | 7
CN1CCCN(Cc2nc(-c3cccc(C(F)(F)F)c3)no2)CC1 | 43* | -6 | x | 0 | 3

Screening results from PubChem.
